{
  "source": "paper PMC12136788",
  "binders": {"B1": {"name": "chr17:44352837:44352938:+|3pUTR|ENSG00000030582|unk|total|mutant (ssRNA)", "RNA": "GGGAGUUCUACAGUCCGACGAUCCUGAAGACUCUGCAGCCCUCGGGACCCCACUCGGAGGGUGCCCUCUGCUCAGGCCUCCCCCGCACCUCCCCCUAACCAAAUUCUCCCUGGACCCCAUUCUGAGCUCCCCAUCACCAUGGGCAACAGAGGAUUGAGCAUCA"}, "B2": {"name": "ENSG00000107863:be:win_1351|CDS|ENSG00000107863|bound_else_gene|NA|bound_elsewhere_windowed (ssRNA)", "RNA": "GGGAGUUCUACAGUCCGACGAUCGUCCAGAUACGGCAACGCAGUGUGUCCCAAGAAAGACUGGAAGAUUCUGUGCUAAUGAAGUAUUGUCCAAGAAGUGCAUCUCAAGGAGCACUGACGUCUCCAUCUGUUAGUUUUAGUAAUCAACAGAGGAUUGAGCAUCA"}, "B3": {"name": "chr10:75150949:75151073:+|CDS|ENSG00000156671|unk|FALSE|unique (ssRNA)", "RNA": "GGGAGUUCUACAGUCCGACGAUCUGUUCGAAGAUUGGACCCAGAAUACUGGAAGACUAUACUGAGUUGUAUAUAUGUUUUUAUAGUAUUUGGAUUUACAUCUUUCAUUAUGGUUAUAGUCCAUGAGCGAGUGCCUGACAUGCACAACAGAGGAUUGAGCAUCA"}, "B4": {"name": "ENSG00000107863:be:win_4151|CDS|ENSG00000107863|bound_else_gene|NA|bound_elsewhere_windowed (ssRNA)", "RNA": "GGGAGUUCUACAGUCCGACGAUCAUUCAGCUACUAGUGACUCAACAAAAUCUAAGGGUUCUUGGGGAUCUGGAAAGGAUCAGUAUAGCAGGGAACUGCUUGUGUCCUCCAUCUUUGCAGCUGCUAGUCGCAAGAGGAAGAAGCCAACAGAGGAUUGAGCAUCA"}, "B5": {"name": "chr2:224001733:224001845:-|CDS|ENSG00000135919|unk|total|mutant (ssRNA)", "RNA": "GGGAGUUCUACAGUCCGACGAUCGGCCUCUGUGACGCUGCCUUCCAUCUGCUCCCACUUCAAUCCUCUGUCUCUCGAGGAACCCGGCUCCAACACGGGGAUCCAGGUUUUCAAUCAGAUUGUGAAGUCGAGGCCUCAUGACAACAACAGAGGAUUGAGCAUCA"}, "B6": {"name": "chr12:122341087:122341188:-|CDS|ENSG00000130779|unk|FALSE|bound_elsewhere (ssRNA)", "RNA": "GGGAGUUCUACAGUCCGACGAUCAGAAUUUGCUGAACUAAAAACACAAAUAGAGAAAAUGAGACUAGAUUACCAACACGAAAUAGAAAAUUUGCAGAAUCAACAAGACUCUGAACGGGCUGCCCAUGCUAAAGAGAUGGAAGCCAACAGAGGAUUGAGCAUCA"}, "B7": {"name": "ENSG00000070961:be:win_5751|3pUTR|ENSG00000070961|bound_else_gene|NA|bound_elsewhere_windowed (ssRNA)", "RNA": "GGGAGUUCUACAGUCCGACGAUCCUAAAAAUUGACCCUAUCAACUGGAGAGCCCACAAGGCAUAGGGAAUAGAGAAAAGGGAAAUGUUUUCAGUUUUCUUUUUUAUUUUGGUUAUGCUUAAAUAUGAAUGUAAUUACCAAAAGCAACAGAGGAUUGAGCAUCA"}, "B8": {"name": "chr12:39553730:39553837:-|3pUTR|ENSG00000173208|unk|FALSE|unique (ssRNA)", "RNA": "GGGAGUUCUACAGUCCGACGAUCGAAGUAUGUUAAGCUAAGCACAGAGAAAAAAAGGCAGCAAGACAUGUUUUAUAAGAUUUUAGCAUUAAGGAAGUAUAUGAUCUGACUUUUCAGAAGAAAAUAAACAAAUGCAUUAUGUAACAACAGAGGAUUGAGCAUCA"}, "B9": {"name": "chr20:13714314:13714426:-|3pUTR|ENSG00000089048|unk|FALSE|unique (ssRNA)", "RNA": "GGGAGUUCUACAGUCCGACGAUCUUUUUCUAGCCAUAAAGGAUGGAAGUCAAGAACUUUUUGUUGUUUAGUCAUGUUAAGUAUAGUUUAUGAAAUUAACUUGUAAAUAAAAGUGUAAAAUAUUUUCAUUAUUUUGUAUAGCACCAACAGAGGAUUGAGCAUCA"}, "B10": {"name": "chr6:152987361:152990084:-|three_prime_utr|ENSG00000112031|control|control|control (ssRNA)", "RNA": "GGGAGUUCUACAGUCCGACGAUCAGAUUAUCUACUGGAUGAACUUGUACAGUCAUUGAAGGAAUACGCCGAUUAUGAAUCUUUAGUAGAAAUUAUUUCCCAAAAAGUUUAAGUUGAUUUGUUAUUUAUAGACUUUCGUAGCUUCAACAGAGGAUUGAGCAUCA"}, "B11": {"name": "chr13:52036708:52036809:-|3pUTR|ENSG00000197168|unk|FALSE|unique (ssRNA)", "RNA": "GGGAGUUCUACAGUCCGACGAUCGUAGAACUUUUGAAUAUAGCCAUUAAUAUUUUUACUUUAAAGUUUCUAUUAAGAAAUCUUAGGCCGGGCAGUCUCAUCACUUUGGGAGGCCAAGGCAGGCAGAUCAUGAGGUCAGGAGUUCAACAGAGGAUUGAGCAUCA"}, "B12": {"name": "chr8:58582127:58582250:+|3pUTR|ENSG00000137575|unk|FALSE|bound_elsewhere (ssRNA)", "RNA": "GGGAGUUCUACAGUCCGACGAUCUUCAUAUUACUUUAGUUCUAUAGCAUACUUGCAUCUUUAACAUGCUAUCAUAGUACAUUUAGAAUGAUUGCCUUUGAUUUUUUUUUUAAAUUCUGUGUGUGUGUGUGUAAAAUGCCAAUUCAACAGAGGAUUGAGCAUCA"}, "B13": {"name": "chr3:68976711:68977116:-|CDS|ENSG00000163378|control|control|control (ssRNA)", "RNA": "GGGAGUUCUACAGUCCGACGAUCCUUUUUAGGAAUACCAAAGUUUUCAACUUUUUCAGCUUUAGAAUUUGUAAAUAUUUUUGUAGAAUAUCAUAUGACUGUAAUUCCAGAGUGUUCCAACUUGUUUAUGAUAUAUUUGGGUAACAACAGAGGAUUGAGCAUCA"}, "B14": {"name": "chr21:14371318:14371404:-|3pUTR|ENSG00000155304|msi1_unk|FALSE|overlapping (ssRNA)", "RNA": "GGGAGUUCUACAGUCCGACGAUCUAUGAAUAACAAUCUGAAGUCUUUUCAUAAAAAAAAUUAAUAAACUUUAGUUGUACAUUUAGCCAGUGUUAUUUGAAGUAUGUAACUUUUAAAAUAUUAAGUGUCUUGUAUGAUUAGAAUCAACAGAGGAUUGAGCAUCA"}, "B15": {"name": "chr7:107202531:107202632:-|3pUTR|ENSG00000164597|msi1|total|mutant (ssRNA)", "RNA": "GGGAGUUCUACAGUCCGACGAUCUAUUCUGAGAACUCAUAAAUAAAAUUCAGCCAAGAUUAAUCAAUCAAUCAAUCAAUCAGCCGACGUCAGAGAUAAGCAACUUUUUUUUCCAUUUAUUUGAAAUAAUAUACAAGAAUACCGCAACAGAGGAUUGAGCAUCA"}, "B16": {"name": "chr13:52036708:52036809:-|3pUTR|ENSG00000197168|unk|total|mutant (ssRNA)", "RNA": "B11 RNA with U25C, A26C, U40C, A41C, U83C, A84C"}},
  "note": "Positions count from the first letter of the chain named. In all, about 5,800 sequences were measured (“enrichment r”: median about 0.68, highest 2% from about 11 on). Shown is part of a subset that was picked to be rich in the highest values.",
  "data": [
    {"molecular_target": "T1, UNK ZnF1-6 (called full-length) (human, UniProt Q9C0B0 30-357)", "T1 sequence": "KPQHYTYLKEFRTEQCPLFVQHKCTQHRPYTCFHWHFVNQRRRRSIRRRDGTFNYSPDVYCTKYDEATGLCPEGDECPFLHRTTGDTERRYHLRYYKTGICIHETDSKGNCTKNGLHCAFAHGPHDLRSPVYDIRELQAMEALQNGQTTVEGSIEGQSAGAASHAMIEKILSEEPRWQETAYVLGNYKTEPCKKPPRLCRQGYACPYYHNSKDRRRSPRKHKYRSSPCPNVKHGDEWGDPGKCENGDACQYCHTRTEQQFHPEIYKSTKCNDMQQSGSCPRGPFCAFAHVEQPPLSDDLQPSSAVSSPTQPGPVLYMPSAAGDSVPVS", "assay": "nsRBNS (natural sequence RNA bind-n-seq); RBNS binding buffer (assumed for nsRBNS): 25 mM Tris pH 7.5, 150 mM KCl, 3 mM MgCl2, 0.01% Triton X-100, 500 ug/ml BSA, 20 U/ml SUPERase-In, 4 C; UNK is unkempt and MSI1 is Musashi-1; names of the RNAs are library labels; protein concentration not given here; high values mean tight binding", "units": {"binding signal": "enrichment R"}, "values": [
      {"binder": "B1", "binding signal": 0.732},
      {"binder": "B2", "binding signal": 4.38},
      {"binder": "B3", "binding signal": 0.389},
      {"binder": "B4", "binding signal": 0.489},
      {"binder": "B5", "binding signal": 0.666},
      {"binder": "B6", "binding signal": 8.87},
      {"binder": "B7", "binding signal": 0.412},
      {"binder": "B8", "binding signal": 0.997},
      {"binder": "B9", "binding signal": 62.3},
      {"binder": "B10", "binding signal": 1.84},
      {"binder": "B11", "binding signal": 21},
      {"binder": "B12", "binding signal": 5},
      {"binder": "B13", "binding signal": 9.89},
      {"binder": "B14", "binding signal": 1.48},
      {"binder": "B15", "binding signal": 1.94},
      {"binder": "B16", "binding signal": 2.85}
    ]}
  ]
}
